For 40 molecules, Potency results are on record in PubChem BioAssay (NCATS).

Records with an inconclusive call do not appear. The source made the active and inactive calls. Calls follow the shape of the dose curve; as a rule, active = well fitted cell-killing curve with a large enough effect; inconclusive = small, poorly fitted or top-dose-only effect, or effect the other way; inactive = no such curve, though single readings can be large or run the other way.
Potency is read from the fitted curve at half-maximal effect.

The nature of the test: Quantitative High-Throughput drug screen in 47 multiple myeloma cell lines against the NCATS MIPE library collection: RPMI8226_ATCC cell viability assay (AID 1919871). Also: nearly all actives have a fitted effect of over 30% in size. Particulars: RPMI8226 myeloma viability, CellTiter-Glo ATP luminescence, 48 h; series mostly up to 45.8 µM. The text has this:
PI: Beverly A. Mock Ph.D.
Laboratory of Cancer Biology and Genetics,
Center for Cancer Research, National Cancer Institute,
National Institute of Health, Bethesda, Maryland
Drug resistance and disease progression are common in multiple myeloma (MM) patients, underscoring the need for new therapeutic combinations. […] We hypothesized that effective combinations would reduce MYC expression and enhance p16 activity. […] These preclinical data identify potentially useful drug combinations for evaluation in drug-resistant MM and reveal potential mechanisms of combined drug sensitivity.
Described herein is the primary MIPE qHTS used to cherrypick compounds. Validated compounds were then further tested for potential synergistic activiy.
[1] Peat TJ, Gaikwad SM, Dubois W, Gyabaah-Kessie N, Zhang S, Gorjifard S, Phyo Z, Andres M, Hughitt VK, Simpson RM, Miller MA, Girvin AT, Taylor A, Williams D, D'Antonio N, Zhang Y, Rajagopalan A, Flietner E, Wilson K, Zhang X, Shinn P, Klumpp-Thomas C, McKnight C, Itkin Z, Chen L, Kazandijian D, Zhang J, Michalowski AM, Simmons JK, Keats J, Thomas CJ, Mock BA. Drug combinations identified by high-throughput screening promote cell cycle transition and upregulate Smad pathways in myeloma. Cancer Lett. 2023 Aug 1;568:216284. doi: 10.1016/j.canlet.2023.216284. Epub 2023 Jun 24. PMID: 37356470; PMCID: PMC10408729.
SEQUENCE No. (e.g., 1, 2, 3, etc.); […] (e.g., Cells, Incubation, Reagent, etc.); VALUE and DESCRIPTION.
1; Cells; 5 uL; white, solid bottom 1536-well Greiner assay plate.
2; Compounds; 23 nL; Kalypsis pin tool (Wako USA) equipped with a 1536-well pin head to transfer to the assay plates.
3; Incubation; 48 hours; 37C incubation.
4; Reagent;5uL; CellTiter Glo (Promega).
5; Detector; 425V; Luminescence; Viewlux PerkinElmer.
NOTES (numbers refer to Sequence numbers above)
1. The cell-based screening methods employed in this study were like those previously published. Briefly, the corresponding myeloma cell lines were screened in 1,536-well plates with 500 cells, 5-uL per well for inhibition of cell viability (assessed by measuring ATP levels with CellTiterGlo).
2. NCATS MIPE 4.0 library of approved and investigational drugs were added using the Kalypsis pin tool. Wells treated with DMSO only for 100% viability and media only for 0% viability were used as controls.
3. The assay plates were covered and incubated for 48 hours in a 37C, 5% CO2 incubator with controlled humidity.
4. After 48 hours, CellTilter-GloTM luminescent substrate mix (Promega) reagent was added to the assay plate and plates we incubated for 5 min at room temperature.
5. Signal was measured as median relative luminescence units on a ViewLux (PerkinElmer) multiplate reader.
[1] Heske CM, Davis MI, Baumgart JT, Wilson K, Gormally MV, Chen L, Zhang X, Ceribelli M, Duveau DY, Guha R, Ferrer M, Arnaldez FI, Ji J, Tran HL, Zhang Y, Mendoza A, Helman LJ, Thomas CJ. Matrix Screen Identifies Synergistic Combination of PARP Inhibitors and Nicotinamide Phosphoribosyltransferase (NAMPT) Inhibitors in Ewing Sarcoma. Clin Cancer Res. 2017 Dec 1;23(23):7301-7311. doi: 10.1158/1078-0432.CCR-17-1121. Epub 2017 Sep 12. PMID: 28899971; PMCID: PMC6636827.
On the technique in general: In ATP-based viability assays light output follows the ATP content of the culture.
For the molecule `Nc1cc(C(F)(F)F)c(-c2cc(N3CCOCC3)nc(N3CCOCC3)n2)cn1`, the Potency is 526 nM (active).

As for `CC1(O)CC(c2nc(-c3ccc4ccc(-c5ccccc5)nc4c3)c3c(N)nccn23)C1` (stereo not given), the Potency was 235 nM (active).

Turning to `O=C(O)[C@H](Cc1c[nH]c2ccccc12)N1C(=O)c2ccccc2C1=O`, the Potency result is “inactive”.

For `O=C(C=Cc1cccnc1)NCCCCC1CCN(C(=O)c2ccccc2)CC1`, the Potency is 93.5 nM (active).

With `COc1cc(C(=O)N2CCC(N3CCN(C)CC3)CC2)ccc1Nc1ncc2c(n1)N(C)c1ccccc1C(=O)N2C`, the Potency was 10500 nM (active).

As to `O=C(c1cncc(Br)c1)N1CCC(N2CCCC2)CC1`, the Potency entry is “inactive”.

As to `COc1ccc(C(=O)CC2(O)C(=O)Nc3c(Cl)ccc(Cl)c32)cc1` (stereo not given), the Potency is 2640 nM (active).

As to `COc1ccc(-c2cc3c(C)nc(N)nc3n(C3CCC(OCCO)CC3)c2=O)cn1` (stereo not given), the Potency was 26.4 nM (active).

Turning to `COc1cc2ncnc(Nc3ccc(F)c(Cl)c3)c2cc1NC(=O)C=CCN1CCCCC1`, the Potency was 18700 nM (active).

As for `CC(C)C[C@H](NC(=O)CNC(=O)c1cc(Cl)ccc1Cl)B(O)O`, the Potency was 166 nM (active).

In the case of `Cn1c(=O)n(-c2ccc(C(C)(C)C#N)cc2)c2c3cc(-c4cnc5ccccc5c4)ccc3ncc21`, the Potency was 10.5 nM (active).

On to `CC[C@@H]1C(=O)N(C)c2cnc(Nc3ccc(C(=O)NC4CCN(C)CC4)cc3OC)nc2N1C1CCCC1`, for which the Potency was 7430 nM (active).

In the case of `O=C(O)c1ccc2c(c1)nc(Nc1cccc(Cl)c1)c1ccncc12`, the Potency is 18700 nM (active).

In the case of `O=C(Cc1ccc(-c2ccc(OCCN3CCOCC3)cc2)cn1)NCc1ccccc1`, the Potency was 148 nM (active).

Turning to `NC(=O)c1c(OCc2c(F)cc(Br)cc2F)nsc1NC(=O)NCCCCN1CCCC1`, the Potency was 23500 nM (active).

For the molecule `Cc1ccc(NC(=O)C2(c3ccc4c(c3)OC(F)(F)O4)CC2)nc1-c1cccc(C(=O)O)c1`, the Potency is 93.5 nM (active).

Regarding `CC(C)(C)c1cnc(CSc2cnc(NC(=O)C3CCNCC3)s2)o1`, the Potency was 332 nM (active).

`CC(C)=CCCC(C)=CCCC(C)=CCSc1ccccc1C(=O)O`: the Potency was 418 nM (active).

Take `CNC(=O)c1ccccc1Nc1nc(Nc2ccc(N3CCOCC3)cc2OC)ncc1Cl`: the Potency was 1050 nM (active).

Consider `CC(=O)SC[C@@H](C)C(=O)N1CCC[C@H]1C(=O)N[C@@H](Cc1ccccc1)C(=O)O`, for which the Potency entry was “inactive”.

Consider `CN(C)Cc1c(C(=O)NCCOc2ccc(C(=O)NO)cc2)oc2ccccc12`, for which the Potency was 1480 nM (active).

Take `Cc1cc(CN2CCN(c3c(Br)cnc4nc(-c5ccc(N6CCN(C)CC6)cc5)[nH]c34)CC2)no1`: the Potency is 29600 nM (active).

`CC1(C)OC2=C(C(=O)c3ccccc3C2=O)[C@H](NCc2ccccc2)[C@H]1O`: the Potency was 8330 nM (active).

With `Cc1nc2cnc3ccc(C#Cc4cccnc4)cc3c2n1-c1ccc(C(C)(C)C#N)cc1`, the Potency was 83.3 nM (active).

Take `COc1cc2c(Oc3ccc(-c4cnc(Nc5ccc(F)cc5)n(C)c4=O)cc3F)ccnc2cc1OCCCN1CCOCC1`: the Potency is 5900 nM (active).

Turning to `Cc1coc2c1C(=O)C(=O)c1c-2ccc2c1CCCC2(C)C`, the Potency is 2090 nM (active).

As for `Cc1cc(Nc2nc(N[C@@H](C)c3ccc(F)cc3)c(C#N)cc2F)n[nH]1`, the Potency was 11800 nM (active).

Regarding `CCOc1ccccc1OCCNC(C)Cc1ccc(OC)c(S(N)(=O)=O)c1` (stereo not given), the Potency entry was “inactive”.

In the case of `CC1(C)O[C@@H]2C[C@@H]3[C@H]4C[C@@H](F)C5=CC(=O)C=C[C@]5(C)[C@@]4(F)[C@@H](O)C[C@]3(C)[C@]2(C(=O)CO)O1`, the Potency is 8.3 nM (active).

With `Nc1ccccc1NC(=O)c1ccc(CNC(=O)OCc2cccnc2)cc1`, the Potency is 3320 nM (active).

As for `CNC(=O)c1ccc(-c2cnc3ncc(Cc4ccc5ncccc5c4)n3n2)cc1F`, the Potency result was “inactive”.

Consider `Cc1ccc(C(N)=O)cc1Nc1nccc(-c2cn(C(C)C)c3cnccc23)n1`, for which the Potency is 16600 nM (active).

Consider `C=CC(=O)Nc1cccc(Oc2nc(Nc3ccc(N4CCN(C)CC4)cc3)ncc2Cl)c1`, for which the Potency was 14800 nM (active).

As to `Cc1cccc(C=NNc2cc(N3CCOCC3)nc(OCCc3ccccn3)n2)c1`, the Potency is 18700 nM (active).

Take `CNC(=O)c1cc(Oc2ccc(NC(=O)Nc3cc(C(C)(C)C)nn3-c3ccc4ncccc4c3)c(F)c2)ccn1`: the Potency was 16600 nM (active).

For `C=CC(=O)N1CCC[C@@H](n2nc(-c3ccc(Oc4ccccc4)cc3)c3c(N)ncnc32)C1`, the Potency is 20900 nM (active).

On to `COc1ccc(-n2nc(C(N)=O)c3c2C(=O)N(c2ccc(N4CCCCC4=O)cc2)CC3)cc1`, for which the Potency entry was “inactive”.

Take `COc1cc2c(cc1-c1c(C)noc1C)ncc1[nH]c(=O)n([C@H](C)c3ccccn3)c12`: the Potency is 7430 nM (active).

For `COc1ccc2c(c1)CC[C@@H](CN(C)CC(=O)O)[C@H]2c1ccccc1`, the Potency was 2640 nM (active).

In the case of `Cc1cc(Nc2cc(N3CCN(C)CC3)nc(Sc3ccc(NC(=O)C4CC4)cc3)n2)n[nH]1`, the Potency was 13200 nM (active).
